# Measured values: ChEMBL document CHEMBL3988442, “University of Dundee, Small-Polar-MMV Screening Library” (2021)
# Among all 69,000 compounds or so, about 1,000 (1.4%) showed an effect of 50% or more. The full list was thinned out, with strong results kept by preference.
# Tested on: Leishmania donovani
# Test: Leishmania intramacrophage assay
# Format: functional, organism-based
# Parameters: scale not given: in the data most compounds retested in dose-response had high values
compound,measurement,setting,value
O=C1CC2(CCCCN2C(=O)c2ccsc2)CN1CC1CC1 (stereo not drawn),Percent Effect,"30 µM, 30.03 µM",15.53%
Cc1cnn(CC(=O)Nc2cc(-n3nnnc3C3CC3)ccc2F)c1,Percent Effect,"30.3 µM, […]",1.472%
Cc1nn(C)c2nc(N3CCCCC3c3nccs3)sc12 (stereo not drawn),Percent Effect,"30.3 µM, […]",21.88%
Cc1nn(C)c2nc(N3CCCCC3c3ccc(F)cc3)sc12 (stereo not drawn),Percent Effect,"30.3 µM, […]",66.72%
Cc1nn(C)c2nc(N3CCCC3c3nccs3)sc12 (stereo not drawn),Percent Effect,"30.3 µM, […]",4.253%
CCC(C)NC(=O)c1cc(Br)c2c(c1)OCCO2 (stereo not drawn),Percent Effect,30 µM,30.6%
COCCN1CCc2c(c(COc3cccnc3)nn2C)C1.O=C(O)C(F)(F)F.O=C(O)C(F)(F)F,Percent Effect,"30.3 µM, […]",24.9%
Cn1nc(COc2cccnc2)c2c1CCN(CC1CC1)C2.O=C(O)C(F)(F)F.O=C(O)C(F)(F)F,Percent Effect,"30.3 µM, […]",98.75%
Cn1nc(COc2cccnc2)c2c1CCN(Cc1ccco1)C2.O=C(O)C(F)(F)F.O=C(O)C(F)(F)F,Percent Effect,"30.3 µM, […]",17.65%
NC(=O)c1ccc(N2CCCCC2)c(NC(=O)c2cc(F)ccc2F)c1,Percent Effect,"30.3 µM, […]",-1.673%
NC(=O)c1ccc(N2CCCCC2)c(NC(=O)c2cc(Br)ccc2Cl)c1,Percent Effect,"30.3 µM, […]",19.23%
NC(=O)c1ccc(N2CCCCC2)c(NC(=O)c2cc(Br)ccc2F)c1,Percent Effect,"30 µM, 30.03 µM",59.99%
Cc1nnsc1C(=O)N1CCCC(c2nccn2Cc2cscn2)C1 (stereo not drawn),Percent Effect,"30.3 µM, […]",-3.035%
Cc1ccsc1CN1C[C@@H]2COC[C@]2(CNC(=O)c2ccco2)C1.O=C(O)C(F)(F)F,Percent Effect,"30.3 µM, […]",31.86%
Cn1cc(CN2C[C@@H]3COC[C@]3(CNC(=O)c3ccco3)C2)cn1.O=C(O)C(F)(F)F,Percent Effect,"30.3 µM, […]",-2.896%
O=C(NC[C@]12COC[C@H]1CN(Cc1cccc(F)c1)C2)c1ccco1,Percent Effect,"30.3 µM, […]",61.24%
CNC(=O)NCC(CO)Cc1ccccc1OC(F)(F)F (stereo not drawn),Percent Effect,"30.3 µM, […]",7.334%
CC(c1cccc(-c2ncccc2C#N)c1)N(C)C (stereo not drawn),Percent Effect,"30.3 µM, […]",54.7%
CC(c1cccc(-c2ncc(C#N)c(N)n2)c1)N(C)C (stereo not drawn),Percent Effect,"30.3 µM, […]",-18.48%
CC(c1cccc(-c2ncccc2F)c1)N(C)C (stereo not drawn),Percent Effect,"30.3 µM, […]",42.01%
Cc1cccc(C(=O)N2C[C@@H]3[C@H](CC(=O)Nc4cccnc4)[C@@H]3C2)n1.O=C(O)C(F)(F)F.O=C(O)C(F)(F)F,Percent Effect,"30.3 µM, […]",3.537%
N#Cc1ccnc(N2CCN(C(=O)c3ccc4c(c3)CCO4)CC2)c1,Percent Effect,"30.3 µM, […]",-46.75%
c1cc(-c2cncnc2)cc(-c2ccn(CC3CCNC3)n2)c1 (stereo not drawn),Percent Effect,"30.3 µM, […]",5.053%
Cc1nccc(-c2cccc(-c3ccn(CC4CCNC4)n3)c2)n1 (stereo not drawn),Percent Effect,"30.3 µM, […]",-9.02%
Cc1ccsc1-c1cccc(-c2ccn(CC3CCNC3)n2)c1 (stereo not drawn),Percent Effect,"30.3 µM, […]",82.16%
Cc1ccc(CN(C)C(=O)NCC(C)(C)CCS(C)(=O)=O)s1,Percent Effect,"30.3 µM, […]",20%
CCCNCc1ccc(OCc2ccc3c(c2)OCCO3)cc1.Cl,Percent Effect,"30.3 µM, […]",67.66%
CNCc1ccc(OCc2ccc3c(c2)OCCO3)cc1.Cl,Percent Effect,"30.3 µM, […]",22.52%
CCNCc1ccc(OCc2ccc3c(c2)OCCO3)cc1.Cl,Percent Effect,"30.3 µM, […]",21.82%
CN1CCC(c2nnc3ccc(C(=O)NC4CCCC4)cn23)C1.O=C(O)C(F)(F)F (stereo not drawn),Percent Effect,"30.3 µM, […]",23.32%
O=C(CN1CCCC1c1nc2cc(F)ccc2[nH]1)NCc1ccccn1 (stereo not drawn),Percent Effect,"30.3 µM, […]",34.7%
Fc1ccc2[nH]c(C3CCCN3CCCn3cccn3)nc2c1 (stereo not drawn),Percent Effect,"30.3 µM, […]",2.015%
Fc1ccc2[nH]c(C3CCCN3CCc3ccccn3)nc2c1 (stereo not drawn),Percent Effect,"30 µM, 30.03 µM",50.9%
Cc1ccc(C(=O)N2C[C@@H]3COC[C@]3(COc3cccnc3)C2)cn1,Percent Effect,"30 µM, 30.03 µM",15.47%
CC1CN(CC(=O)Nc2cccnc2)CCN1c1nccs1 (stereo not drawn),Percent Effect,"30 µM, 30.03 µM",19.22%
CC1CN(CC(=O)Nc2ccncc2)CCN1c1nccs1 (stereo not drawn),Percent Effect,30 µM,51.62%
CC1CN(CC(=O)Nc2nncs2)CCN1c1nccs1 (stereo not drawn),Percent Effect,"30 µM, 30.03 µM",5.617%
CN(Cc1csc(-c2cccs2)n1)Cc1ncccc1C(=O)O,Percent Effect,"30.3 µM, […]",21.95%
CN(Cc1csc(-c2cccs2)n1)Cc1cccnc1N,Percent Effect,"30.3 µM, […]",54.27%
Cc1nc(CN(C)Cc2csc(-c3cccs3)n2)co1,Percent Effect,"30.3 µM, […]",17.38%
Cc1cc(C)nc(N2CCC(c3cccc(CCC(=O)O)n3)CC2)n1,Percent Effect,"30.3 µM, […]",-9.293%
COc1ccc(CN2CCc3ncnc(C4CCOC4)c3CC2)cc1.O=C(O)C(F)(F)F (stereo not drawn),Percent Effect,"30 µM, 30.03 µM",20.96%
CCOCc1ccccc1NC(=O)NC1CCN(C2CCCC2)C1 (stereo not drawn),Percent Effect,"30.3 µM, […]",-2.945%
CN(C)c1ncc(CN2CCOC(C(=O)Nc3ccccc3)C2)cn1 (stereo not drawn),Percent Effect,"30 µM, 30.03 µM",-7.564%
Cc1cc(C)c(CNC(=O)N2CCCC2c2cccn2C)c(=O)[nH]1 (stereo not drawn),Percent Effect,"30 µM, 30.03 µM",13.7%
C[C@@H](CO)NC(=O)c1ccc2nc(NS(C)(=O)=O)sc2c1,Percent Effect,"30.3 µM, […]",55.63%
CC(CO)NC(=O)c1ccc2[nH]/c(=N\S(C)(=O)=O)sc2c1 (stereo not drawn),Percent Effect,"30.3 µM, […]",-35.22%
CSCC[C@@H](CO)NC(=O)c1ccc2nc(NS(C)(=O)=O)sc2c1,Percent Effect,"30.3 µM, […]",-13.25%
CC(C)c1nn(C)c(N(C)C)c1CNC1CCCOc2ccccc21 (stereo not drawn),Percent Effect,"30.3 µM, […]",11.28%
Cc1c(C(=O)N2CCN(C)CC2)n(C)c2ccc(Cl)cc12,Percent Effect,"30.3 µM, […]",11.88%
Cc1c(C(=O)N2CCC(N3CCCCC3)CC2)n(C)c2ccc(Cl)cc12,Percent Effect,"30.3 µM, […]",83.29%
Cc1c(C(=O)N2CCOCC2)n(C)c2ccc(Cl)cc12.Cl,Percent Effect,"30.3 µM, […]",19.33%
Cc1cc(C(=O)N2CCCC2c2nnc3n2CCCCC3)on1 (stereo not drawn),Percent Effect,"30.3 µM, […]",34.8%
O=C(c1ccc(-c2ccc(O)nc2)s1)N1CCCCCC1,Percent Effect,"30.3 µM, […]",19.86%
O=C(O)C(F)(F)F.O=C(c1cccc(Cl)c1)N1CC[C@H]2[C@H]1CCN2CC1CCOCC1,Percent Effect,"30 µM, 30.03 µM",39.19%
CCN(C)Cc1nc(-c2ccccc2NS(C)(=O)=O)oc1C,Percent Effect,"30.3 µM, […]",2.546%
CC(=O)N1CCC2(CC1)CN(C(=O)[C@@H]1CSCN1)c1ccc(Cl)cc12.O=C(O)C(F)(F)F,Percent Effect,"30.3 µM, […]",42.29%
CNC(=O)N1CC[C@@H]2CN(Cc3cccc(OC)c3)S(=O)(=O)[C@@H]2CC1,Percent Effect,"30.3 µM, […]",61.69%
Cc1cc(N2CCCC(O)(CN(C)C)CC2)nc(-c2ccccc2)n1 (stereo not drawn),Percent Effect,"30.3 µM, […]",63.47%
COc1cc(CN[C@@H]2COC[C@H]2Cc2cc(C)no2)cc(OC)c1.O=C(O)CC(O)(CC(=O)O)C(=O)O,Percent Effect,"30.3 µM, […]",4.158%
COCc1ncc(CN2CC[C@@](C)(O)[C@@H](Cc3ccccc3)C2)cn1,Percent Effect,"30.3 µM, […]",11.16%
CC(C)CCNC(=O)c1c(-n2cnnn2)sc2c1CCCC2,Percent Effect,"30.3 µM, […]",-26.12%
COc1cc2nc(NCc3cc(C)on3)nc(N)c2cc1OC,Percent Effect,"30.3 µM, […]",-3.382%
